PubChem BioAssay AID488895 (Broad Institute, 2010)
Hit rate of the full screen: of about 340,000 compounds, about 120 (0.035%) were called active. The sample holds actives, similar compounds and a random draw of the others, so the mix is not that of the screen.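 How the source made its calls: active means mean replicate inhibition at least 50% and at least half of replicates individually reaching 50%; inconclusive means only one of the two criteria met; inactive means neither criterion met.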

Test: blockers of twin-arginine translocation in E. coli – MC4100, TorA-mCherry reporter, fluorescence, single point, primary screen (AID 488895);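 further: exported cargo escapes ClpAP degradation while cytoplasmic cargo is degraded and loses fluorescence; 0% = median of neutral control wells and 100% = median of NaSCN control wells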
Conditions: E. coli MC4100 TorA-mCherry Tat export, at 10 µM, stronger effect = higher value

inhibition, inactive:
O=C1CCC/C(=N\NC(=O)NC2CCCCC2)C1 4.42%
O=C(NCc1ccc(Cl)cc1)c1cc2c(nc3sccn32)s1 -1.5%
NC(=O)CCC(NS(=O)(=O)c1ccc(Cl)cc1)C(=O)NCc1ccccc1Cl (stereo not given) -7.83%
COc1ccc(S(=O)(=O)Nc2cccc3c2O[C@H](CN(C)S(=O)(=O)c2ccc(OC)cc2)[C@@H](C)CN([C@H](C)CO)C3=O)cc1 0.274%
O=C(O)CCc1nc2cc(Cl)ccc2n(Cc2ccccc2)c1=O 3.23%
COc1ccc(NC(=O)c2cc([N+](=O)[O-])ccc2NC(=O)CNC2CCCCC2C)c(OC)c1 (stereo not given) 3.4%
Cc1nc2ccc(C(=O)N3CCSCC3)cc2s1 -5.07%
COc1ccccc1C(=O)N/C(=C/c1ccc2c(c1)OCO2)C(=O)Nc1cccc(C(=O)O)c1 0.855%
O=C(NCc1ccco1)c1ccc(NS(=O)(=O)c2cccc([N+](=O)[O-])c2)cc1 -12.7%
c1ccc2c(-c3nn4nnnc4c4ccccc34)cccc2c1 13.5%
CCn1c(CC(=O)Nc2ccccc2)nnc1SCC(=O)N1CCOCC1 -5.24%
CC(OC(=O)c1ccc(-n2cnnn2)cc1)C(=O)NCc1ccccc1 (stereo not given) -2.55%
CC(=O)c1ccc(NC(=O)C(C)OC(=O)c2ccc(NS(=O)(=O)c3ccc4[nH]c(=O)[nH]c4c3)cc2)cc1 (stereo not given) -1.62%
Cc1ccc(Cl)cc1NC(=O)COC(=O)C1CCCCC1 6.67%
COc1cc(C2CC(=O)Oc3cc(OC)c(OC)c(OC)c32)cc(OC)c1OC (stereo not given) 0.529%
CCN(C(=O)c1cc([N+](=O)[O-])ccc1NCc1cccnc1)c1ccccc1 -1.18%
Cc1cc(C)c(OCCN2CC(C)OC(C)C2)c(Br)c1 (stereo not given) 24.1%
O=C(NCc1ccccc1)c1onc(CSc2ccncc2)c1C(=O)NCc1ccccc1 4.39%
O=C(CNC(=O)c1cc(S(=O)(=O)N2CCOCC2)ccc1N1CCCC1)Nc1ccc(F)c(F)c1 -7.06%
COc1ccc(Br)cc1/C=N/Nc1ccc(S(=O)(=O)Nc2ccccc2C(=O)O)cc1[N+](=O)[O-] -2.56%
Cn1cc(CN2CCCCC2c2ccccn2)c(-c2ccc3c(c2)OCCO3)n1 (stereo not given) 3%
Cc1noc(C)c1CSCC(=O)Nc1ccc(Br)cc1Cl -0.881%
CC(=O)NC(C(=O)NCC(N)=O)C(C)C (stereo not given) -5.64%
COCCCNC(=O)C1CC(=O)N(CCc2ccccc2)C1 (stereo not given) 4.61%
COc1ccccc1N(CCOc1ccccc1)S(=O)(=O)c1ccccc1 10%
OC(COc1ccc(F)cc1Cl)CN1CCc2ccccc2C1 (stereo not given) 3.62%
O=[N+]([O-])c1ncc(Br)cc1Nc1ccccc1 -4.47%
Cc1oc2cc3oc(=O)ccc3cc2c1C -9.08%
O=C(Nc1cccc(F)c1)NC1CCCCCCC1 3.94%
CCc1ccc(NC(=O)c2ccc(Cn3cc([N+](=O)[O-])cn3)cc2)cc1 1.09%
CC(C)CC(O)C1CCN(C(=O)CCc2nnc(-c3ccc4c(c3)OCO4)o2)CC1 (stereo not given) -2.64%
Cc1ccc(CSCC2Nc3ccc(C(=O)N4CCN(c5ccc(F)cc5)CC4)cc3NC2=O)cc1 (stereo not given) -4.6%
CC1(C)C(=O)C2(CCCCC2)C(=O)OC1c1cccs1 (stereo not given) 3.17%
CC(=O)NC(=S)NNC(=O)c1ccc(Br)cc1 10.8%
CC(C)(C)S(=O)(=O)N1Cc2cc(CO)cc(CCO)c2[C@H]1CCO -5.8%
NS(=O)(=O)c1cc(C(=O)OCC(=O)NNC(=O)c2ccccc2)ccc1Cl -3.95%
COc1ccccc1NC(=S)N1CCN(c2ccc(F)cc2)CC1 1.21%
CC(C)c1ccc(NC(=O)C2CCCN(S(=O)(=O)c3cccnc3)C2)cc1 (stereo not given) -2.58%
CC(=O)Nc1ccc(OCCC[n+]2cccc(C(=O)[O-])c2)cc1 0.863%
CC(NC(=O)COc1cccnc1[N+](=O)[O-])c1ccc(Cl)cc1Cl (stereo not given) -4.49%
Cc1cc(N2CCCC2=O)cc(C)c1S(N)(=O)=O -6.67%
CC1Cc2ccccc2N1C1=CC(=O)CC(C)(C)C1 (stereo not given) -0.619%
COc1ccccc1CNS(=O)(=O)c1c(C)[nH]c(C)c1C(=O)N1CCCCC1 -2.57%
CCC(C)(C(=O)NC1CCCCC1)N(C)C(=O)c1ccc2c(c1)OCO2 (stereo not given) 4.87%

inhibition, active:
Cn1ccc(=Nc2ccc(NC(=O)c3ccc(N=c4ccn(C)c5ccc([N+](=O)[O-])cc45)cc3)cc2)cc1 112%
